# Assay results reported in PubChem BioAssay.
# Where “and” joins values, the source holds several entries; their conditions need not be identical. Identical values can stand only once. Calls of active or inactive are those of the source. Unless noted, no stated cut-off is given here; in the data, active means nuclear beta-catenin stimulation mostly above about 4.2% (no sharp cut-off); inactive means mostly below about 10%.
# Key:
# [1] = compounds altering viability of human ES cells (AID 493140; call rule not given here;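 further: cells exposed to compounds for four days before counting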); details: human embryonic stem cell survival screen; stronger effect = higher value
# [2] = P. berghei load reduction in hepatocytes – cell-based, HepG2, luciferase luminescence, HepG2 viability, primary screen (AID 624349; in the data active means parasite load remaining mostly below about 12%, no sharp cut-off; inactive means mostly above about 10%;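 further: 100% = mean of DMSO negative control wells on the same plate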); details: P. berghei liver stage in HepG2, luciferase luminescence, concentration not given here; parasite load remaining: stronger effect = lower value; viability: measured here: HepG2 viability without parasites
# [3] = Wnt pathway potentiators raising nuclear beta-catenin – imaging, WNT3A-conditioned medium, mouse C2C12, NPC library, primary screen (AID 1117326); details: stronger effect = higher value; further: reference of the scale not given here
# [4] = stimulators of insulin release from INS-1E, primary screen, cell-based, 5 mM glucose, NPC library (AID 1117329;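 active means compound raises insulin release from rat beta cells at 5 mM glucose, no numeric limit stated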; further: reference of the scale not given here); details: rat INS-1E insulin secretion, at 10 µM, stronger effect = higher value
# [5] = growth inhibition of GSK3B-pretreated HCT116 cells – cell-based, CellTiter-Glo, 0.2 to 20 µM (AID 1117336;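 active means compounds lowering colon cancer cell viability after pretreatment blocking the GSK3B kinase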); details: HCT116 viability after GSK3B inhibitor, at 20 µM, stronger effect = higher value
# [6] = inhibition of endothelial tube formation, primary screen, imaging, VEGF stimulated, CD31 staining, tube area, NPC library (AID 1117340;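 active means compound that reduces growth-factor-driven endothelial tube area in a mixed cell culture, no cutoff stated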); details: VEGF-stimulated ADSC/ECFC co-culture, at 10 µM, stronger effect = higher value
# [7] = GLP1 release stimulators, primary, NCI-H716, NPC library (AID 1117341;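 active means compound raises GLP1 secretion from the human gut endocrine cells, with no numeric limit stated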; further: reference of the scale not given here); details: NCI-H716 cells, at 10 µM, stronger effect = higher value
# [8] = HCT116 colon cancer cell growth inhibition, primary screen, CellTiter-Glo luminescence, NPC library (AID 1117342;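 active means compounds that lower survival of HCT116 colon cancer cells in the luminescence readout, no numeric limit stated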); details: at 20 µM (top of the series)
# [9] = reduced SW480 viability measured with CellTiter-Glo, NPC library, primary (AID 1117343;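 active means compounds that lower viability of the colon cancer cells in the luminescence readout, with no numeric limit stated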); details: CellTiter-Glo luminescence; at 20 µM (top of the series)
# [10] = NPC library primary testing for decreased DLD-1 cell viability via CellTiter-Glo (AID 1117346;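 active means compounds that lower survival of DLD-1 colon cancer cells in the luminescence readout, no cutoff given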); details: DLD-1 viability, CellTiter-Glo luminescence; at 20 µM (top of the series)
# [11] = viability loss with induced miR-34 in A549 – imaging, A549 dox-inducible miR-34, nuclei and caspase counts, primary screen (AID 1347080;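 active means compounds whose cell count with miR-34 switched on is under 0.7 times the count with it off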); details: A549 miR-34 inducible, Hoechst nuclei count, 48 h
# [12] = MELAS cybrid and Rieske KO viability enhancers – cell-based, MELAS cybrids, Rieske KO mouse fibroblasts, CellTiter-Glo, primary screen (AID 1508586;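 active means mean z-score across replicates of 1.96 or higher in either the MELAS or the Rieske mutant cell line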;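 further: z relative to plate mean and SD of compound and empty wells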); details: low glucose
# [13] = target: NAD(+) hydrolase SARM1 (Homo sapiens) (UniProt Q6SZW1); experiment: blocking NAD cleavage by SARM1 SAM-TIR – cell lysate, NAD-Glo luminescence (AID 1508614;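 active means compound whose remaining NAD level is above about 45 nM, limit read from the data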); details: SAM-TIR HEK293T lysate NADase, at 1 µM, stronger effect = higher value
# [14] = galactose survival enhancers in mitochondrial complex I cybrids – cell-based, galactose medium, ATP luminescence, primary screen (AID 1645843;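 active means z-score of at least 1.8 in each of two replicates, scored against plate mean and spread of sample wells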;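 further: positive z means more ATP and so rescue of galactose-driven cybrid death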); details: complex I mutant cybrid cells, 72 h, stronger effect = higher value
# [15] = measured here: relative caspase fold change +Dox/-Dox
# [16] = measured here: total cells with miR-34 induction, stronger effect = lower value
# [17] = measured here: total cells without miR-34 induction
# [18] = MELAS cybrid survival, CellTiter-Glo 48 h, stronger effect = higher value
# [19] = Rieske KO mouse fibroblast survival, CellTiter-Glo 72 h
# NAD(+) hydrolase SARM1 (Homo sapiens), sequence (Q6SZW1 whole entry, looked up): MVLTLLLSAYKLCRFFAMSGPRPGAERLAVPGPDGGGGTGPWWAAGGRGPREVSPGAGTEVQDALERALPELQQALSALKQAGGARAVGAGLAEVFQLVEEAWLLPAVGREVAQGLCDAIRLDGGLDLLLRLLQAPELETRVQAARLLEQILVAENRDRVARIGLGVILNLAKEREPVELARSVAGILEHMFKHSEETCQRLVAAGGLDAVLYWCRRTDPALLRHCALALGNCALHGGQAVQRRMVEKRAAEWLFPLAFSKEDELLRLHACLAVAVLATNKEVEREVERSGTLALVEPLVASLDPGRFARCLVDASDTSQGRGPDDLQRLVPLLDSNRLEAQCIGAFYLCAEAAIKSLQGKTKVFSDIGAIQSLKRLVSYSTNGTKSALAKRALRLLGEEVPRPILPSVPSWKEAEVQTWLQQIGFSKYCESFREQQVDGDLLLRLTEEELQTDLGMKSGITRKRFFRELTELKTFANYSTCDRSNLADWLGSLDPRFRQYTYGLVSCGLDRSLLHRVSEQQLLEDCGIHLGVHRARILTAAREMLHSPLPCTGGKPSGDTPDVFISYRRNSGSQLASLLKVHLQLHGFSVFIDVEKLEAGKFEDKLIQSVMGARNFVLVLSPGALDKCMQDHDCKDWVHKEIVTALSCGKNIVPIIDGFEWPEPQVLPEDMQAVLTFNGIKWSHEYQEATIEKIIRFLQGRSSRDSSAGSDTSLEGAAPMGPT
smiles,measurement,setting,value
Clc1ccc(CCC(Cn2ccnc2)Sc2c(Cl)cccc2Cl)cc1 (stereo not given),survival,[1],15 (inactive)
same,parasite load remaining,[2],5.94% (inactive) and 63.9% (inactive)
same,viability,[2],103% and 82.5%
same,nuclear beta-catenin stimulation,[3]; at 10 µM,15.6% (inactive)
same,nuclear beta-catenin stimulation,"[3]; stimulation, at 2 µM",4.3%
same,insulin secretion stimulation,[4],-0.2% (inactive)
same,viability decrease,[5],101% (active)
same,tube area decrease,[6],109% (active)
same,GLP1 secretion stimulation,[7],20.8% (active)
same,inhibition of viability,[8],101% (active)
same,viability decrease (inhibition),[9],123% (active)
same,viability decrease (inhibition),[10],103% (active)
same,fold change,[11]; stronger effect = lower value,0.969 (inactive) and 0.821 (inactive) and 0.887 (inactive)
same,fold change,[11]; [15],0.807 and 1.54 and 0.572
same,cell count,[11]; [16],5090 and 6860 and 7040
same,cell count,[11]; [17],5260 and 8350 and 7940
same,z-score,[12]; [18],0.075 (inactive) and -0.442 (inactive)
same,z-score,[12]; [19],-0.608 and 0.109
CCN[C@@H](C)Cc1cccc(C(F)(F)F)c1,nuclear beta-catenin stimulation,[3]; at 10 µM,3% (inactive)
same,nuclear beta-catenin stimulation,"[3]; stimulation, at 2 µM",2.2%
same,insulin secretion stimulation,[4],8.8% (inactive)
same,viability decrease,[5],-3.65% (inactive)
same,tube area decrease,[6],29.2% (active)
same,GLP1 secretion stimulation,[7],1.3% (inactive)
same,inhibition of viability,[8],-3.9% (inactive)
same,viability decrease (inhibition),[9],17.9% (inactive)
same,viability decrease (inhibition),[10],-6.6% (inactive)
same,z-score,[12]; [18],-1.11 (inactive)
same,z-score,[12]; [19],0.177
CCCCCCCCCCCC[N+](C)(C)CCOc1ccccc1,nuclear beta-catenin stimulation,[3]; at 10 µM,20.4% (inactive)
same,nuclear beta-catenin stimulation,"[3]; stimulation, at 2 µM",0.6%
same,insulin secretion stimulation,[4],5.9% (inactive)
same,viability decrease,[5],110% (active)
same,tube area decrease,[6],111% (active)
same,GLP1 secretion stimulation,[7],67% (active)
same,inhibition of viability,[8],112% (active)
same,viability decrease (inhibition),[9],134% (active)
same,viability decrease (inhibition),[10],101% (active)
same,fold change,"[11]; stronger effect = lower value, cell number ratio, induced over uninduced",0.988 (inactive)
same,fold change,[11]; [15],0.958
same,cell count,[11]; [16],6790
same,cell count,[11]; [17],6870
same,z-score,[12]; [18],-0.488 (inactive)
same,z-score,[12]; [19],-0.197
CC(=O)OCC1=C(C(=O)O)N2C(=O)[C@@H](N)[C@H]2SC1,survival,[1],9.33 (inactive)
same,parasite load remaining,[2],107% (inactive) and 94.3% (inactive)
same,viability,[2],91.6% and 74.9%
same,nuclear beta-catenin stimulation,[3]; at 10 µM,-0.8% (inactive)
same,nuclear beta-catenin stimulation,"[3]; stimulation, at 2 µM",0.2%
same,insulin secretion stimulation,[4],-2.9% (inactive)
same,viability decrease,[5],27.2% (inactive)
same,tube area decrease,[6],10.2% (inactive)
same,GLP1 secretion stimulation,[7],1.9% (inactive)
same,inhibition of viability,[8],-5.2% (inactive)
same,viability decrease (inhibition),[9],82.6% (active)
same,viability decrease (inhibition),[10],29.3% (inactive)
same,fold change,[11]; stronger effect = lower value,0.918 (inactive)
same,fold change,[11]; [15],1.55
same,cell count,[11]; [16],8570
same,cell count,[11]; [17],9340
same,z-score,[12]; [18],0.366 (inactive)
same,z-score,[12]; [19],-0.158
O=C(NC(=O)c1c(F)cccc1F)Nc1ccc(Cl)c(Oc2ncc(C(F)(F)F)cc2Cl)c1,nuclear beta-catenin stimulation,[3]; at 10 µM,1.2% (inactive)
same,nuclear beta-catenin stimulation,"[3]; stimulation, at 2 µM",-0.3%
same,insulin secretion stimulation,[4],0.25% (inactive)
same,GLP1 secretion stimulation,[7],-8.7% (inactive)
CC[N+]1(CCOC(=O)C(O)(c2ccccc2)c2ccccc2)CCCCC1,nuclear beta-catenin stimulation,[3]; at 10 µM,-0.3% (inactive)
same,nuclear beta-catenin stimulation,"[3]; stimulation, at 2 µM",0.7%
same,insulin secretion stimulation,[4],-0.8% (inactive)
same,tube area decrease,[6],23.5% (inactive)
same,GLP1 secretion stimulation,[7],0.5% (inactive)
C=C1CC[C@@]2(O)[C@H]3Cc4ccc(O)c5c4[C@@]2(CCN3CC2CC2)[C@H]1O5,nuclear beta-catenin stimulation,[3]; at 10 µM,0.5% (inactive)
same,nuclear beta-catenin stimulation,"[3]; stimulation, at 2 µM",2.1%
same,insulin secretion stimulation,[4],1.2% (inactive)
same,viability decrease,[5],-11.9% (inactive)
same,tube area decrease,[6],5.1% (inactive)
same,GLP1 secretion stimulation,[7],2.6% (inactive)
same,inhibition of viability,[8],20.1% (inactive)
same,viability decrease (inhibition),[9],7.8% (inactive)
same,viability decrease (inhibition),[10],6.2% (inactive)
same,z-score,[12]; [18],0.147 (inactive)
same,z-score,[12]; [19],-0.2
NCCC[C@H](N)C(=O)O,nuclear beta-catenin stimulation,[3]; at 10 µM,1.2% (inactive)
same,nuclear beta-catenin stimulation,"[3]; stimulation, at 2 µM",1.6%
same,insulin secretion stimulation,[4],-2.2% (inactive)
same,viability decrease,[5],-5.15% (inactive)
same,tube area decrease,[6],-2.1% (inactive)
same,GLP1 secretion stimulation,[7],1.4% (inactive)
same,inhibition of viability,[8],-35.4% (inactive)
same,viability decrease (inhibition),[9],98.1% (active)
same,viability decrease (inhibition),[10],0.35% (inactive)
same,remaining NAD,[13],10 nM (inactive)
C#C[C@]1(O)CC[C@H]2[C@@H]3CCC4=CC(=O)CCC4=C3C=C[C@@]21CC,parasite load remaining,[2],55.7% (inactive)
same,viability,[2],102%
same,nuclear beta-catenin stimulation,[3]; at 10 µM,-0.6% (inactive)
same,nuclear beta-catenin stimulation,"[3]; stimulation, at 2 µM",0.3%
same,insulin secretion stimulation,[4],0.7% (inactive)
same,viability decrease,[5],14.5% (inactive)
same,tube area decrease,[6],41.9% (active)
same,GLP1 secretion stimulation,[7],2.8% (inactive)
same,inhibition of viability,[8],26.1% (inactive)
same,viability decrease (inhibition),[9],16% (inactive)
same,viability decrease (inhibition),[10],-9.5% (inactive)
same,fold change,[11]; stronger effect = lower value,0.886 (inactive)
same,fold change,[11]; [15],1.01
same,cell count,[11]; [16],9780
same,cell count,[11]; [17],11000
same,z-score,[12]; [18],0.0912 (inactive) and 0.694 (inactive)
same,z-score,[12]; [19],0.385 and 1.43
same,z-score,[14],0.24 (inactive)
